PubChem BioAssay AID2314 (National Center for Advancing Translational Sciences (NCATS), 2010)
Among all 300,000 compounds or so, about 37,000 (12%) were called active. No stated cut-off is given here; in the data, active means max response mostly above about 13% (no sharp cut-off); inactive means mostly below about 14%. The sample as a whole holds a higher share of actives than the screen did.

test: Cycloheximide Counterscreen for Small Molecule Inhibitors of Shiga Toxin; conditions: cell reporter, cycloheximide protein synthesis inhibition counterscreen; hits give high values; further: read at 38.3 µM for the half of the compounds with a filed dose; 0% is about no effect

Q: With `COc1cc(C(=O)N2CCN(C/C=C/c3ccccc3)CC2)cc(OC)c1C` as the compound, how does the max response read?
A: -2.42% (inactive)

Q: For `CSc1ncccc1C(=O)N1CCCC(CCC(=O)NCc2ccccc2F)C1` (stereo not drawn), which max response is on record?
A: -1.29% (inactive)

Q: With `CC(C)NC(=O)CSc1ccccc1C(=O)NCc1ccc2c(c1)OCO2` as the compound, how does the max response read?
A: 3.57% (inactive)

Q: Which max response does the source give for `O=C(Nc1ccc(Cl)c(Cl)c1)c1ccccc1NC(=O)C1CC=CCC1C(=O)O` (stereo not drawn) here?
A: 38.2% (active)

Q: For `O=C(CNC(=O)C1COc2ccccc2O1)N/N=C/c1cc(Br)c(O)c(Br)c1` (stereo not drawn), which max response is on record?
A: -2.17% (inactive)

Q: For `COc1ccc(S(=O)(=O)N(C)CC(=O)Nc2ccc3c(c2)OCCO3)cc1OC`, which max response is on record?
A: 18.2% (active)

Q: Which max response does the source give for `Cc1ccc2nc(-c3ccc(NC(=O)c4cccnc4)cc3)oc2c1` here?
A: 49.6% (active)

Q: For `O=C(CC12CC3CC(CC(C3)C1)C2)Nc1ccc2c(c1)COC2=O`, which max response is on record?
A: -2.75% (inactive)

Q: Which max response does the source give for `CC1CCC(C(C)C)C(=O)/C1=C\c1ccc(NC(=O)CCC(=O)O)cc1` (stereo not drawn) here?
A: -5.07% (inactive)

Q: For `O=S(=O)(NCC1CN(S(=O)(=O)c2ccc3c(c2)OCCO3)C1)c1c(F)cccc1F`, which max response is on record?
A: -7.82% (inactive)

Q: Which max response does the source give for `c1ccc(Nc2nc(-c3ccncc3)cs2)nc1` here?
A: 36.4% (active)

Q: For `O=C(/C=C/c1ccc(Cl)cc1)Nc1ccc(S(=O)(=O)Nc2ncccn2)cc1`, which max response is on record?
A: 5.75% (inactive)

Q: Which max response does the source give for `S=C(Nc1cccc(Cl)c1)Nc1ccc2c(c1)OCCO2` here?
A: 42.2% (active)

Q: For `CCCCn1c(=O)c(C(C)=O)c(O)c2ccccc21`, which max response is on record?
A: 1.86% (inactive)

Q: With `CCn1c2ccc(F)cc2c2nnc(SCCN3CCOCC3)nc21` as the compound, how does the max response read?
A: 8.52% (inactive)

Q: With `O=C(CN1CCOC1=O)N1CCCC(Nc2ccc(F)c(F)c2)C1` (stereo not drawn) as the compound, how does the max response read?
A: 23.5% (active)

Q: Which max response does the source give for `COc1ccccc1OCCNC(=O)c1cc([N+](=O)[O-])cc([N+](=O)[O-])c1` here?
A: 6.58% (inactive)

Q: With `Cc1cc(Nc2ccccc2)n(CCC#N)n1` as the compound, how does the max response read?
A: -3.59% (inactive)

Q: For `Cc1cc(NC(=O)c2ccccc2C)no1`, which max response is on record?
A: 32.6% (active)

Q: For `O=C(Cn1cc(-c2nnnn2-c2ccc(Cl)cc2)c(=O)c2ccccc21)c1ccccc1`, which max response is on record?
A: -5.16% (inactive)

Q: Which max response does the source give for `Cc1cccc2nc(CSc3nc4[nH]ncc4c(=O)n3-c3cccc(Cl)c3)cc(=O)n12` here?
A: 1.41% (inactive)

Q: With `CCc1cc(C(c2ccccc2OC)N2CCOCC2)c(NC(=O)c2ccccc2)s1` (stereo not drawn) as the compound, how does the max response read?
A: 12.9% (inactive)

Q: Which max response does the source give for `O=C(Nc1ccn(Cc2ccccc2F)n1)c1ccc(COc2ccc(Cl)cc2Cl)o1` here?
A: 15.1% (active)

Q: With `COc1ccc(CCNC(=O)C2CCCN(Cc3nc(-c4cccc(Cl)c4)oc3C)C2)cc1OC` (stereo not drawn) as the compound, how does the max response read?
A: 6.92% (inactive)

Q: Which max response does the source give for `CC1CCC2CCCCC2N1C(=O)c1cc([N+](=O)[O-])cc([N+](=O)[O-])c1` (stereo not drawn) here?
A: 10.4% (inactive)

Q: Which max response does the source give for `O=C(Cc1ccccc1)NC(=S)Nc1ccc(N2CCCCC2)cc1` here?
A: 20.2% (inactive)

Q: For `CCOc1ccc2c(c1)C(c1ccc(C)cc1)=NNC(c1ccc(C)cc1)=N2`, which max response is on record?
A: 54.8% (active)

Q: With `COc1ccc(C(=O)NC2CCN(C(=S)NCCc3ccccc3)CC2)cc1` as the compound, how does the max response read?
A: -2.31% (inactive)

Q: Which max response does the source give for `CCOC(=O)[C@@H]1[C@H]2COc3cc(OC)ccc3[C@H]2N2C(=O)N(c3ccc(F)cc3)C(=O)[C@]12C` here?
A: 0.485% (inactive)

Q: For `O=C(NCc1ccccn1)c1cc2ccccc2oc1=O`, which max response is on record?
A: 36% (active)

Q: Which max response does the source give for `Cn1c(SCC(=O)N2CCCC2)nnc1-c1ccc2c(c1)OCO2` here?
A: 18.9% (active)

Q: For `Cn1c(=O)n(C)c2cc(S(=O)(=O)Nc3ccc(F)cc3)ccc21`, which max response is on record?
A: 1.27% (inactive)

Q: For `CCS(=O)(=O)n1nc(-c2ccc(OC)cc2)nc1SC`, which max response is on record?
A: 23.6% (active)

Q: For `Cc1cccc(OC(C)C(=O)N2CCc3ccccc3C2)c1` (stereo not drawn), which max response is on record?
A: -3.38% (inactive)

Q: Which max response does the source give for `CCn1c(=O)n(CC)c2cc(N3CCCC3)c(NC(=O)c3ccccc3Br)cc21` here?
A: -1.85% (inactive)

Q: Which max response does the source give for `COc1ccc(C(=O)NNC(=O)c2cc(C)[nH]n2)cc1` here?
A: 3.07% (inactive)

Q: Which max response does the source give for `COc1cccc(N(CC(=O)Nc2cccc(N(C)S(C)(=O)=O)c2)S(C)(=O)=O)c1` here?
A: -2.16% (inactive)

Q: Which max response does the source give for `Cc1ccccc1NC(=O)c1cc(S(=O)(=O)Nc2cccc(C(=O)O)c2)ccc1Cl` here?
A: -4.93% (inactive)

Q: For `O=C1OC2(CCCCC2)CC2=C1C1O[C@](c3ccsc3)(Cc3ccccc31)O2`, which max response is on record?
A: -3.19% (inactive)

Q: Which max response does the source give for `O=C(O)c1ccc(N/N=C/c2cn(-c3ccccc3)nc2-c2cccs2)cc1` here?
A: 14.7% (inactive)

Q: For `Cc1ccc(Cn2c(SCC(=O)N/N=C/c3ccccc3OCC(=O)O)nc3ccccc32)cc1`, which max response is on record?
A: 3.56% (inactive)

Q: With `CCN1CCN(C2CCCCC2NS(=O)(=O)c2ccc(Cl)cc2)CC1` (stereo not drawn) as the compound, how does the max response read?
A: -3.25% (inactive)

Q: Which max response does the source give for `Cc1cc(C)nc(NS(=O)(=O)c2ccc(N/C=C\C(=O)c3cccs3)cc2)n1` here?
A: 36.2% (active)

Q: Which max response does the source give for `CC1(C)Cc2c(cnn2-c2cccc(F)c2)C(NC(=O)c2cc[n+]([O-])cc2)C1` (stereo not drawn) here?
A: -3.06% (inactive)

Q: With `Cc1cc(Nc2cccc(C)c2C)n2ncnc2n1` as the compound, how does the max response read?
A: -1.07% (inactive)

Q: With `C=CCn1c(SCC(N)=O)nnc1-c1cc2c(s1)CCC(CC)C2` (stereo not drawn) as the compound, how does the max response read?
A: 29.3% (active)

Q: For `Cc1ccn2c(=O)c(C(=O)NCCC3=CCCCC3)c(O)nc2c1`, which max response is on record?
A: 16.1% (inactive)

Q: Which max response does the source give for `Cc1ccc(N(Cc2ccc(C(=O)Nc3ccccc3C(=O)NCc3ccco3)cc2)S(C)(=O)=O)cc1C` here?
A: -1.16% (inactive)

Q: With `Cn1c(CCN2CCCC2)nc2cc(NS(=O)(=O)c3ccccc3)ccc21` as the compound, how does the max response read?
A: 9.99% (inactive)

Q: With `O=C(CNC(=O)c1ccccc1)NCC(=O)OCc1ccc(Cl)cc1` as the compound, how does the max response read?
A: -2.96% (inactive)

Q: With `C=CCNC(=O)COc1coc(CN2CCN(Cc3ccccc3)CC2)cc1=O` as the compound, how does the max response read?
A: -1.91% (inactive)

Q: Which max response does the source give for `Cc1cccc(CSc2nnc(NC(=O)CSc3nnc(C)s3)s2)c1` here?
A: 10.9% (inactive)

Q: For `O=C(CNC(=O)c1cccs1)N/N=C/c1cccc(Br)c1`, which max response is on record?
A: -3.86% (inactive)

Q: For `CN1/C(=c2/s/c(=C3/C(=O)N(c4ccccc4)NC3=Nc3ccccc3)n(C)c2=O)C(C)(C)c2ccccc21`, which max response is on record?
A: -0.907% (inactive)

Q: Which max response does the source give for `CCOc1ccc(OCC)c(NC(=O)CCS(=O)(=O)c2ccc(C)cc2)c1` here?
A: -3.4% (inactive)

Q: Which max response does the source give for `CC(C)(C)c1nc2ccccc2c(=O)n1N1C(=O)c2ccccc2C1=O` here?
A: -2.32% (inactive)

Q: With `O=C(CSc1nnc(-c2ccccc2)o1)N1CCOCC1` as the compound, how does the max response read?
A: -2.26% (inactive)

Q: Which max response does the source give for `C/C(=N/NC(=O)c1ccc(Br)o1)c1ccc(C)o1` here?
A: 78.1% (active)

Q: With `C=CCn1c(Oc2ccc(C(=O)OC)cc2)nc2c1c(=O)n(C)c(=O)n2C` as the compound, how does the max response read?
A: -5.23% (inactive)

Q: For `O=C(NC1CCCC1)C(c1ccc(N2CCOCC2)cc1)N(C(=O)c1ccco1)c1ccccc1F` (stereo not drawn), which max response is on record?
A: -1.28% (inactive)

Q: With `CCOC(=O)N1CCN(C(=O)CSc2ccc(Cl)cc2)CC1` as the compound, how does the max response read?
A: 20.3% (active)

Q: For `CCOc1ccccc1NC(=O)Cn1nnc(C(=O)NCc2cccs2)c1N`, which max response is on record?
A: -7.84% (inactive)

Q: With `Cc1ccc(CC2CC(=O)N(c3ccc4c(c3)OCCO4)C2=O)cc1` (stereo not drawn) as the compound, how does the max response read?
A: 21.2% (inactive)

Q: For `CC(NCc1nc2ccccc2n1C)C12CC3CC(CC(C3)C1)C2` (stereo not drawn), which max response is on record?
A: -1.92% (inactive)

Q: Which max response does the source give for `O=C(Nc1nc2ccc([N+](=O)[O-])cc2s1)c1ccncc1` here?
A: 23.5% (active)

Q: With `O=C1c2ccccc2C(=O)N1CCCc1nc(-c2ccccc2)no1` as the compound, how does the max response read?
A: 4.56% (inactive)

Q: With `CCOc1ccc(N=Cc2c(O)n(-c3cccc(C)n3)c(=O)c3ccccc23)cc1` as the compound, how does the max response read?
A: 9.6% (inactive)

Q: For `C#CCOCCOCCOCCNc1nc(N2CCN(C(=O)[C@H](CCC(=O)O)n3cc(C(N)CO)nn3)CC2)nc(N2CCN(C(=O)[C@H](CCCCN)n3cc(C(N)[C@H](C)CC)nn3)CC2)n1` (stereo partly drawn), which max response is on record?
A: -1.6% (inactive)

Q: Which max response does the source give for `Cc1ccc(CNC(=O)Cn2cnc(S(=O)(=O)N3CCCCC3)c2)o1` here?
A: 6.21% (inactive)

Q: Which max response does the source give for `C=CCN1CCN(C(=O)CCCc2ccccc2)CC1` here?
A: 1.1% (inactive)

Q: With `Cc1occc1C(=O)NC1CCCN(Cc2ccc(CC(C)C)cc2)C1` (stereo not drawn) as the compound, how does the max response read?
A: 9.49% (inactive)

Q: For `Cc1ccccc1N/N=C/c1ccc(N2CCOCC2)cc1`, which max response is on record?
A: 21.1% (active)

Q: Which max response does the source give for `Cc1nc2sc(C(=O)c3ccccc3)c(N)c2c2c1CCCC2` here?
A: 20.5% (active)

Q: For `CN(C)c1ccc(Nc2c3c4c(cccc4n(C)c2=O)C(=O)c2ccccc2-3)cc1`, which max response is on record?
A: 3.88% (inactive)

Q: Which max response does the source give for `C#CCOc1ccc(/C=C2/C(=O)ON=C2C)cc1OCC` here?
A: 3.92% (inactive)

Q: Which max response does the source give for `Cc1ccc(CNC(=O)CCN2C(=O)[C@@H]3Cc4ccccc4CN3C2=O)cc1` here?
A: 4.73% (inactive)

Q: For `COc1ccc(N2CCN(CCNC(=O)Nc3cc(Cl)ccc3Cl)CC2)cc1`, which max response is on record?
A: -4.73% (inactive)

Q: With `COc1ccc(C(=O)NCC(=O)N/N=C/c2ccc([N+](=O)[O-])o2)cc1OC` as the compound, how does the max response read?
A: 8.64% (inactive)

Q: Which max response does the source give for `COc1ccc(OCC(=O)N2CCN(C(=O)COc3ccccc3)CC2)cc1` here?
A: -5.08% (inactive)

Q: For `COc1ccc(C[C@H](C(=O)O)N2C(=O)c3ccc(C(=O)O)cc3C2=O)cc1`, which max response is on record?
A: -3.3% (inactive)

Q: With `CC1CCN(C(=S)c2ccc(-c3ccc(Cl)cc3Cl)o2)CC1` as the compound, how does the max response read?
A: 8.41% (inactive)

Q: For `NC(=O)COc1ccccc1C(=O)NC12CC3CC(CC(C3)C1)C2`, which max response is on record?
A: 0.476% (inactive)

Q: For `COc1cc(/C=N/NC(=O)Cc2ccccc2)cc(OC)c1OC`, which max response is on record?
A: -1.38% (inactive)

Q: Which max response does the source give for `O=C(c1ccccc1)c1ccc(OC(=O)N2CCCC2)cc1` here?
A: 37.5% (active)

Q: Which max response does the source give for `O=C(NNC(=S)Nc1ccc(F)cc1)[C@H]1C[C@@H]1c1ccccc1` here?
A: -2.55% (inactive)

Q: For `Cc1ccc(-c2nn(-c3cccc(F)c3)cc2CNCCc2ccncc2)o1`, which max response is on record?
A: 5.75% (inactive)

Q: For `CCCSc1nc2[nH]ncc2c(=O)[nH]1`, which max response is on record?
A: -7.37% (inactive)

Q: For `CC(CC(=O)O)C(=O)c1ccc(Cl)c([N+](=O)[O-])c1` (stereo not drawn), which max response is on record?
A: -0.656% (inactive)

Q: Which max response does the source give for `CCOC(=O)N1CCN(C(=O)C(=O)Nc2sc3c(c2C#N)CC(C)(C)OC3)CC1` here?
A: -4.16% (inactive)

Q: For `O=C(Nc1nnc(Cc2ccc(Cl)cc2)s1)c1cccnc1`, which max response is on record?
A: 1.24% (inactive)

Q: For `Cc1ccc(SCC(=O)c2sc(-c3ccccc3)nc2C)cc1`, which max response is on record?
A: -0.538% (inactive)

Q: For `O=C(O)c1ccc(COCC(F)(F)F)cc1`, which max response is on record?
A: -3.85% (inactive)

Q: With `O=C(/C=C/Nc1ccccc1)c1cnc(-c2ccccc2)s1` as the compound, how does the max response read?
A: 1.67% (inactive)
